We go through four molecules from PubChem BioAssay AID720690 (Broad Institute, 2013).

Potency and affinity values are given separately. Active and inactive are the calls of the source.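 How the source made its calls: active means every repeat run showing a signal drop whose fitted half-maximal concentration is at most twice the top tested concentration; inconclusive means repeat runs disagree, or flat partial drop, or poor fit; inactive means the rest.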

This experiment can be described thus: general mammalian cell viability loss – activator set, cherry-pick, cytotoxicity control for miR-122 modulator project, dose response (AID 720690). The settings on record: HEK293T viability, CellTiter-Glo luminescence, 48 h; series mostly up to 26 µM.
Turning to `O=C1NC(=O)N(CCC2=CCCCC2)C(=O)/C1=C\c1cccs1`, the call was inactive. The same measure for `COc1ccc(C2SCC(=O)Nc3c2c(=O)[nH]n3C2CCCCCC2)cc1` (centres undefined): “inactive”; for `COc1ccc2c(c1)c(CCN)c(C)n2Cc1ccccc1`: “inactive”. Take `O=C(c1ccco1)c1cn(Cc2ccccc2Cl)c2ccccc12`: the molecule was classed as inactive.
